Our source for the growth values is PubChem BioAssay (NCI).

Compounds without any hit were thinned out: in the full panel of roughly 83,000, 20% have a hit.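 Cell lines were cultured in 96-well plates, exposed to a single compound concentration, and assessed for percent growth 48 hours later.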 Values without a mark were called inactive. The source made the active and inactive calls. How the source made its calls: active means growth percent below 10; inactive means the rest.

Assay in all cases: NCI-60 one-dose screen, 48 h (100 = growth as untreated, 0 = no growth, -100 = all killed)
Conditions in all cases: 10 µM unless noted

Experiment [1] has as its system SK-MEL-2 melanoma.
Experiment [2] has as its system EKVX NSCLC.
Experiment [3] concerns SN12C renal.
For experiment [4], the system named is UO-31 renal.
Experiment [5] deals with TK-10 renal.
The subject of experiment [6] is ACHN renal.
Experiment [7] has as its system CAKI-1 renal.
Experiment [8] concerns A498 renal.
Experiment [9] relates to CCRF-CEM leukemia.
For experiment [10], the system named is MOLT-4 leukemia.
In experiment [11] the test system is SR leukemia.
Experiment [12] has as its system RPMI-8226 leukemia.
Experiment [13] deals with OVCAR-8 ovarian.
In experiment [14] the test system is OVCAR-5 ovarian.
The test system of experiment [15] is OVCAR-4 ovarian.
Experiment [16] deals with SK-OV-3 ovarian.
For experiment [17], the system named is IGROV1 ovarian.
For experiment [18], the system named is OVCAR-3 ovarian.
In experiment [19] the test system is HS 578T breast.
In experiment [20] the test system is NCI/ADR-RES ovarian.

For the molecule `CC(C)(C)n1cc(-c2ccnc(NCCNS(=O)(=O)c3ccc(O)cc3)c2)c(-c2cccc(O)c2)n1`, the growth in experiment [1] is 108%; in experiment [2] it was 104%; in experiment [3], 98.3%; in [4], 91.2%; in [5], 116%; in experiment [6] it was 98.2%. The growth was 103% in experiment [7]; 88.8% in experiment [8]; 92.7% in experiment [9]; 95.1% in experiment [10]; 88% in [11]; 80% in experiment [12]. In addition, the growth was 96% in experiment [13]; 97.1% in experiment [14]; 94.1% in experiment [15]; 116% in experiment [16]; 112% in experiment [17]; 114% in experiment [18]. Moreover, the growth is 97.6% in experiment [19] and 107% in experiment [20].

On to `Cc1ccc(-c2nc3nc(-c4ccccc4)nc(N4CCCN(S(C)(=O)=O)CC4)c3o2)cc1`, for which the growth in experiment [1] is 86.2%; in [2], 93.7%; in experiment [3], 71.8%; in [4] it was 59.3%; in [5] it was 66.9%; in experiment [6], 46.1%. Besides, the growth is 63.4% in [7]; 94.3% in experiment [8]; 63.9% in experiment [9]; 56.3% in experiment [10]; 30.8% in experiment [11]; 92.5% in experiment [12]. In addition, the growth in experiment [13] was 50.7%; in [14] it was 92.5%; in experiment [15], 48.2%; in experiment [16], 81.3%; in experiment [17], 75.7%; in [18] it was 83.4%. The growth is 86.5% in experiment [19] and 56.2% in experiment [20].

Regarding `Cc1ccccc1Nc1cc(O)c2c(=O)cc(-c3ccccc3)oc2c1`, the growth in experiment [1] is 65.7%; in experiment [2], 35.5%; in experiment [3], 31.8%; in [4] it was 42.3%; in experiment [5] it was 110%; in experiment [6] it was 34.5%. In addition, the growth in [7] was 39%; in experiment [8], 31.3%; in experiment [9], 29.5%; in [10], 25.8%; in experiment [11], 7.93% (active); in experiment [12], 29.7%. For the same molecule, the growth was 52.5% in experiment [13]; 89.2% in [14]; 53.1% in experiment [15]; 59.3% in experiment [16]; 45.3% in experiment [17]; -4.27% (active) in [18]. Moreover, the growth was 44.7% in experiment [19] and 4.9% (active) in experiment [20].

As for `CN1C(=O)/C(=C2\SC(=Nc3ccccc3)N(Nc3ccccc3)C2=O)c2ccccc21`, the growth in [1] was 108%; in experiment [2] it was 101%; in experiment [3], 97.8%; in [4], 61.4%; in experiment [5] it was 148%; in [6] it was 95.3%. The growth in experiment [7] is 74.2%; in experiment [8], 103%; in experiment [9], 103%; in experiment [10], 101%; in experiment [11], 117%; in [12] it was 106%. In addition, the growth was 102% in experiment [13]; 104% in [14]; 111% in experiment [15]; 98% in [16]; 79.5% in experiment [17]; 110% in experiment [18]. For the same molecule, the growth in experiment [19] was 107%; in [20] it was 102%.

In the case of `Cc1nc2ccccc2c(/C=C/c2ccccc2)c1C(=O)/C=C/c1ccccc1`, the growth in [1] is 27%; in [2], 45.9%; in experiment [3], 23.4%; in experiment [4] it was 35.8%; in experiment [5], 31%; in experiment [6] it was 17.4%. Moreover, the growth in experiment [7] was 34.7%; in experiment [8], 74%; in experiment [9], 6.85% (active); in experiment [10], 10.8%; in experiment [11] it was 12.3%; in experiment [12] it was 8.21% (active). Besides, the growth in experiment [13] was 10.4%; in [14] it was 6.51% (active); in experiment [15], 38.5%; in experiment [16] it was 68.1%; in experiment [17], 18.5%; in experiment [18], 3.37% (active). Besides, the figures for the growth in [19] and in experiment [20] were 41.9% and 7.26% (active), respectively.

With `O=C(CSc1nc(-c2ccccc2)cc(=O)[nH]1)Nc1nc(-c2ccccc2)cs1`, the growth in experiment [1] is 96.9%; in experiment [2] it was 75.7%; in [3] it was 102%; in experiment [4], 65.2%; in experiment [5], 106%; in [6], 95.2%. Besides, the growth in [7] was 75.1%; in experiment [8] it was 114%; in experiment [9] it was 96.2%; in experiment [10] it was -17.6% (active); in experiment [11] it was 45.1%; in [12], 96.1%. Further, the growth is 97% in [13]; 95.9% in experiment [14]; 96.1% in experiment [15]; 84.1% in [16]; 57.8% in experiment [17]; 101% in experiment [18]. In addition, the growth was 90% in experiment [19] and 93.2% in experiment [20].

Consider `CN1CCN(C(=S)SCCCCOc2cc(=O)oc3ccccc23)CC1`, for which the growth in experiment [1] is 73.9%; in experiment [2], 88.1%; in [3], 88.5%; in [4], 72.3%; in experiment [5], 93.3%; in experiment [6], 92.9%. Besides, the growth in experiment [7] is 93.7%; in experiment [8] it was 74.7%; in experiment [9] it was 72.5%; in experiment [10], 73.2%; in experiment [11], 67.4%; in experiment [12], 64.8%. In addition, the growth in experiment [13] is 78.4%; in experiment [14], 101%; in [15], 72.4%; in experiment [16], 99.5%; in [17], 102%; in experiment [18] it was 95.8%. Moreover, the growth is 96.2% in experiment [19] and 76.2% in experiment [20].

Regarding `CCOC(=O)/C=C1\S/C(=N\Nc2cc(=O)[nH]c3ccccc23)N(c2ccccc2)C1=O`, the growth was 110% in experiment [1]; 104% in experiment [2]; 98.9% in [3]; 77.6% in experiment [4]; 117% in experiment [5]; 102% in experiment [6]. The growth in [7] is 92.8%; in experiment [8], 125%; in experiment [9], 101%; in [10], 103%; in experiment [11] it was 96.6%; in experiment [12], 112%. The growth was 100% in experiment [13]; 101% in [14]; 84.3% in experiment [15]; 101% in [16]; 105% in experiment [17]; 104% in experiment [18]. Moreover, the growth in experiment [19] and in experiment [20] was 101% throughout.

On to `C=C1C(=O)O[C@H]2[C@H]1CC/C(COC(=O)c1cc3cc(Cl)ccc3[nH]1)=C\CC[C@@]1(C)O[C@@H]21`, for which the growth was -84.2% (active) in experiment [1]; -83% (active) in experiment [2]; -61.2% (active) in [3]; -93.6% (active) in experiment [4]; -99.3% (active) in experiment [5]; -89.2% (active) in experiment [6]. Moreover, the growth was -89.8% (active) in experiment [7]; -11.9% (active) in experiment [8]; -24.8% (active) in experiment [9]; -21% (active) in experiment [10]; -25.6% (active) in [11]; -29.9% (active) in experiment [12]. Moreover, the growth in experiment [13] was -72.9% (active); in [14], -69.9% (active); in experiment [15] it was -81.9% (active); in experiment [16] it was 27.6%; in experiment [17] it was -82.7% (active); in experiment [18] it was -91.3% (active). Moreover, the growth in [19] was -22% (active); in experiment [20], -35.3% (active).
